Assay outcomes: PubChem, National Center for Advancing Translational Sciences (NCATS)
Hits are enriched below; roughly 5.1% of the tested compounds scored in any of these assays.
NPSR antag = neuropeptide S receptor (human) antagonism, cAMP | Q6W5P4 | CHO-NPSR cells, cAMP TR-FRET, antagonist mode | Potency, µM (series often up to 38.3 µM), inactives show top-dose activity change, negative = inhibition, usual class: inhibitors | 1% of 220,000 active; also: potency is read from the fitted curve at half-maximal effect; nearly all actives have a fitted effect of over 50% in size
Target sequence (Q6W5P4 whole entry, looked up): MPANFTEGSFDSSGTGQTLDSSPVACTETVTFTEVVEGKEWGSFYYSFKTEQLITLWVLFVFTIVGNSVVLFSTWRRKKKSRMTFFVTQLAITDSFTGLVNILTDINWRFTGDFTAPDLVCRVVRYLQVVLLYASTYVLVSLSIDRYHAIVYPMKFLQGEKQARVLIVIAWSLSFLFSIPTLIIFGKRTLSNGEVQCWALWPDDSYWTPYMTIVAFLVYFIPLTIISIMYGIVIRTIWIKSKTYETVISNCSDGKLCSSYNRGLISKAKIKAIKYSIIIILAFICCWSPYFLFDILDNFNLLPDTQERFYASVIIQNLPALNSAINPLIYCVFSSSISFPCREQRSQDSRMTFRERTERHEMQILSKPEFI
Tau fibril FP = blocks human tau fibril formation measured by polarization; AID 1468; 0.39% of 280,000 active; Potency, µM (doses to about 57.7 µM), without a hit: at the highest dose activity, negative = inhibition, hits mostly inhibitors; P10636; K18 P301L tau heparin fibrillization, Alexa594 FP, 6 h; also: potency is read from the fitted curve at half-maximal effect; nearly all actives have a fitted effect of over 55% in size
Target sequence (P10636 561-689 P618L limits assumed): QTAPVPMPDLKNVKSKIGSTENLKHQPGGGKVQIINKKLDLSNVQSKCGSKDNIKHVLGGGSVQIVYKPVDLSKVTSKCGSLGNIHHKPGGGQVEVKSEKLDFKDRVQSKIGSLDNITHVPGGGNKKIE
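Recombinant K18 P301L […], labeled with Alexa 594 at 0.24 uM over 15 uM unlabeled; heparin inducer 20 uM final; 37 C, 6 hr; FP endpoint.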
Tau fluor cs = counter-screen for tau fibril formation inhibitors; tau K18 P301L Alexa594 fluorescence, heparin fibrillization; Potency, µM (doses to about 57.7 µM), without a hit: at the highest dose activity change, negative = decrease; 0.93% of 280,000 active; also: potency is read from the fitted curve at half-maximal effect; nearly all actives have a fitted effect of over 55% in size
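Human tau K18 P301L (15 uM unlabeled, 0.24 uM Alexa 594-labeled) in 100 mM sodium acetate pH 7 with 20 uM heparin, 6 hr at 37 C. ThT 30 uM added, 1 hr ambient; Alexa 594 FP and total fluorescence read at 555/632 nm.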
Tau ThT inhib = tau fibrillization inhibition (ThT binding); P10636; recombinant tau K18 P301L, heparin-induced fibrillization, ThT fluorescence; Potency, µM (titrated, usually from 57.4 µM), for the others: top-dose activity, negative = inhibition, hits mostly inhibitors; 2.1% of 270,000 active; AID 1460; also: potency is read from the fitted curve at half-maximal effect; nearly all actives have a fitted effect of over 55% in size
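ThT emission at 510 nm, taken 1 hr after adding 30 uM dye, quantifies aggregates formed when 20 uM heparin acts on human tau K18 P301L for 6 hr at 37 C.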
PNC assembly inh = inhibitors of perinucleolar compartment assembly; 3.1% of 140,000 active; activity change (PNC), negative = inhibition, % at 10 µM; PC3M PTB-GFP, PNC prevalence imaging, 16 h; hits give low values;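 active = readout at or below -70, meaning at least 70% loss of cells showing the perinucleolar compartment, a nuclear body marking cancer cells; inconclusive = readout between -30 and a set limit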;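 also: plate controls were DMSO wells for no effect and camptothecin positive control wells for full effect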
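PC3M cells stably expressing PTB-GFP, 750–1000 cells/well, treated 16 h at 37 °C with compound (23 nl of library stock), in duplicate. After paraformaldehyde fixation and Hoechst stain, imaged at 20x; PNC prevalence scored by image analysis.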
JMJD2E inh = blocks human JMJD2E demethylase activity. B2RXH2. AID 2147. Potency, µM (titrated, usually from 57.1 µM), inactives show at the top dose activity change, negative = inhibition, most hits filed as inhibitors. 1.6% of 230,000 active. JMJD2E catalytic domain, FDH-coupled NADH fluorescence (FDH is formaldehyde dehydrogenase);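 also: potency is read from the fitted curve at half-maximal effect; 0% = wells with enzyme and -100% = buffer wells without enzyme; nearly all actives have a fitted effect of over 50% in size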
Active calls of the source: *; ? = inconclusive; . = no result shown; ! = repeats disagree; [ ] = remark or other dose. Unless noted, calls follow the shape of the dose curve; as a rule, active = well fitted curve in the direction sought with a large enough effect; inconclusive = small, poorly fitted or top-dose-only effect, or another doubt; inactive = no such curve, though single readings can be large; an effect the other way counts as inactive or inconclusive. Unless noted, % is scaled to controls: 0 for no effect and ±100 for the full control effect.

SMILES	NPSR antag	Tau fibril FP	Tau fluor cs	Tau ThT inhib	PNC assembly inh	JMJD2E inh
CC(C)CCn1c(O)c(N=Nc2ccccn2)c2ccccc21	-26%	-14%	-28%	?	?	-17%
CCCCCCCc1ccc(-c2ccc(O)cc2)nc1	-9%	?	14µM*[quencher]	?	.	-3%
Cc1ccccc1NC(=O)C(NC1CCCCC1)C(C)C (stereo unspecified)	18%	-4%	-12%	-10%	.	-4%
Oc1c(C(Nc2ccccn2)c2ccccn2)ccc2cccnc12 (stereo unspecified)	?	2%	-19%	?	-26	?
CCOc1ccccc1-n1ccnc(NCc2ccc(F)cc2)c1=O	.	-3%	-1%	3%	.	.
CCC(=O)Oc1ccc(C2Nc3ccccc3-c3nnc(SC)nc3O2)cc1 (stereo unspecified)	.	-4%	-9%	?	.	.
Cc1ccccc1CNC(=O)c1sc2ncnc(N(C)C3CCCCC3)c2c1C	.	2%	-7%	-9%	.	.
COC(=O)C/C=C\[C@@H](C)[C@@H](/C=N\OCC[C@@H]1C=C[C@H](OC(C)=O)[C@H](COC(C)=O)O1)OC	.	-3%[11.6 µM]	-7%[11.6 µM]	-6%[11.5 µM]	.	.
CCCn1c(N)c(C(=O)CSc2nnc(Cc3ccccc3)o2)c(=O)n(C)c1=O	-11%[46.1 µM]	-5%	-11%	5%	-100*	1%
COc1ccc(N2CCN(C(=O)CCn3nc(C)c(S(=O)(=O)N4CCCC4)c3C)CC2)cc1	.	1%	-7%	-9%	.	.
CCCN1CC=C2C(C#N)=C(N)C(C#N)(C#N)C(c3cccc(OC)c3OC)C2C1 (stereo unspecified)	-16%[46.1 µM]	?	-30%	?	-95*	?
Cc1ccc(C)c(NC(=S)NNC(=O)c2csc3c2CCCC3)c1	-17%[46.1 µM]	1%	-19%	?	-27	6%
CCCCOC(=O)c1ccc(NC(=O)c2ccc3c(c2)CCCN3S(C)(=O)=O)cc1	.	?	?	-8%	.	.
COc1ccc(C)cc1NC(=O)CN(c1cc(C(F)(F)F)ccc1Cl)S(C)(=O)=O	.	-7%	?	-8%	.	.
O=C(Cn1cnc2scc(-c3ccccc3)c2c1=O)N1CCOCC1	-21%[46.1 µM]	-1%	1%	2%	11	4%
CCc1ccc(Nc2cc(C(=O)NCCCN3CCOCC3)c3ccccc3n2)cc1	9%[46.1 µM]	?	16µM*[quencher]	?	?	4%
COc1ccccc1CNC(=O)CCCn1c(=O)c2ccccc2n(Cc2ccc(F)cc2)c1=O	.	5%	4%	7%	.	.
O=S1(=O)N=C(Nc2cccc(C(F)(F)F)c2)c2ccccc21	.	?	-23%	-6%	.	.
Cc1cc(C)cc(N2CCn3c2nc2c3c(=O)n(Cc3ccc(Cl)cc3)c(=O)n2C)c1	.	-3%	-13%	-4%	.	.
Cc1nn(C(=O)c2cccc(Cl)c2)c(C)c1S(=O)(=O)N1CCOCC1	.	15%	25%	12%	.	.
Oc1c(C(Nc2ccccn2)c2ccccc2F)ccc2cccnc12 (stereo unspecified)	.	12%	-12%	?	.	.
CCOC(=O)C1=C(CSc2nc3c(cc2C#N)CN(C)CC3)OC(N)=C(C#N)C1c1ccc(F)cc1 (stereo unspecified)	-26%[46.1 µM]	?	?	16µM*	-19	?
COc1ccc2nc(SCC(=O)Nc3ccccc3)[nH]c2c1	-2%	-3%	-5%	0%	-107*	8%
CCc1ccc2c(c1)/C(=N/N(C)C(=S)NC)C(=O)N2	-9%[46.1 µM]	-5%	-24%	32µM*	55	2%
CCn1c2ccccc2c2nnc(SCC(=O)Nc3c(C)n(C)n(-c4ccccc4)c3=O)nc21	9%[46.1 µM]	-2%	2%	0%	-21	-3%
SMILES	NPSR antag	Tau fibril FP	Tau fluor cs	Tau ThT inhib	PNC assembly inh	JMJD2E inh
CCCC(=O)N1CCN(c2ccc([N+](=O)[O-])c(NC(C)c3ccccc3)c2)CC1 (stereo unspecified)	?	7%	-19%	14µM*	96	5%
CCN1C(=O)/C(=C/N2CC(C)CC(C)C2)SC1=S (stereo unspecified)	-7%[46.1 µM]	2%	1%	12%	-89*	-4%
COC(=O)CCc1nc2ccccc2[nH]c1=O	0%[46.1 µM]	-1%	0%	-6%	-26	?
CCN1C(=O)/C(=C2/C=Cc3ccccc3N2C)OC1=S	-4%[46.1 µM]	-4%	-15%	3.2µM*	?	4%
O=C(/C=C/c1ccc(O)c(O)c1)NC(=O)c1ccccc1O	.	9%	-29%	?	.	14µM*
Brc1ccccc1-c1nnc(-c2cccnc2)o1	-1%[46.1 µM]	-3%	-1%	1%	-81*	-2%
O=C(Nc1cccc2nsnc12)c1cccnc1	-6%	3%	-6%	-10%	28	?
CN(C)S(=O)(=O)c1cccc(NC(=S)N/N=C/c2cccc(O)c2)c1	9%	-10%	-19%	-13%	.	4%
CCCCCC(=O)Nc1nc(C)c(-c2csc(Nc3cc(OC)ccc3OC)n2)s1	?	15%	11µM*[quencher]	16µM*	23	?
CC(C)c1ccc(C2C(C#N)=C(N)N3C(=C2C#N)Sc2ccccc23)cc1 (stereo unspecified)	7.9µM*	-1%	-6%	-6%	45	3%
CCOc1ccc(OCC)c(NC(=O)Nc2ccc3c(c2)N(C)C(=O)CS3)c1	?	5%	8.9µM*[quencher]	-18%	?	-4%
Cc1ccc(/C([O-])=C(/C(=S)NCc2ccco2)[n+]2ccccc2)cc1	-9%[46.1 µM]	-5%	-18%	?	18	5%
CCc1nnc(NC(=O)CCNC(=O)c2ccccc2Cl)s1	9%	2%	3%	1%	.	22%
CCOc1ccccc1C1N=C(N)Nc2nc3ccccc3n21 (stereo unspecified)	.	7%	-6%	-6%	.	.
COc1ccc(OC)c(S(=O)(=O)N2CCC(C(=O)N3CCN(Cc4ccccc4)CC3)CC2)c1	-12%[46.1 µM]	4%	2%	4%	-80*	8%
COC(=O)c1cccc(NC(=O)Nc2ccc(Cl)c(Cl)c2)c1	-4%[46.1 µM]	13µM*	?	?	6	15%
COc1ccc2c(c1)Cc1sc(NC(=O)c3cccc(F)c3)nc1-2	.	-9%	?	3.2µM*	.	.
O=S(=O)(c1ccc2ccccc2c1)N1CCC(c2nc(-c3ccncc3)no2)CC1	-24%[46.1 µM]	-5%	-7%	5%	-100*	?
COCCCNC(=O)C1CCCN(S(=O)(=O)c2ccc(C)cc2)C1 (stereo unspecified)	-6%[46.1 µM]	11%	6%	3%	-100*	-6%
O=C1CSC(=S)N1c1cccnc1	7%[46.1 µM]	-7%	-3%	?	14	-19%
O=C(Cn1c(=O)n(Cc2nc(-c3ccccc3)no2)c(=O)c2ccccc21)Nc1cccc(Cl)c1	.	28µM*	-27%	?	.	.
COc1ccc(NC(=O)CSc2ccccc2)c(OC)c1	-12%[46.1 µM]	-5%	-14%	-10%	-81*	3%
CN(C)c1ccc(N=Cc2ccco2)cc1	7.9µM*	?	?	?	-22	8%
